Assay results: the supplement of paper PMC7261846
Structures can show the parent of a compound that is named as a salt. ± gives the uncertainty stated by the source.

Test system: Candida albicans SNY425 biofilm
Assay: biofilm OD600 with compound plus antifungal (OD600 (absorbance)); higher = more biofilm remaining
[1] = assay detail: disruption of 24-h mature biofilm (compound + antifungal for a second 24 h)
[2] = assay detail: sustained inhibition (compound + antifungal during 90-min adherence and 24-h growth)

Compound | biofilm OD600 [1] | biofilm OD600 [2]
CC(C)c1nc(CN(C)C(=O)N[C@H](C(=O)N[C@@H](Cc2ccccc2)C[C@H](O)[C@H](Cc2ccccc2)NC(=O)OCc2cncs2)C(C)C)cs1 [ritonavir] + C[C@@H]1[C@H](O)[C@@H](C)/C=C/C=C/C=C/C=C/C=C/C=C/C=C/[C@H](O[C@@H]2O[C@H](C)[C@@H](O)[C@H](N)[C@@H]2O)C[C@@H]2O[C@](O)(C[C@@H](O)C[C@@H](O)[C@H](O)CC[C@@H](O)C[C@@H](O)CC(=O)O[C@H]1C)C[C@H](O)[C@H]2C(=O)O [amphotericin B] (first compound 12.5 µM) | 0.246 ± 0.0053 | 0.146 ± 0.0034
CC(C)CN(C[C@@H](O)[C@H](Cc1ccccc1)NC(=O)O[C@H]1CCOC1)S(=O)(=O)c1ccc(N)cc1 [amprenavir] + C[C@@H]1[C@H](O)[C@@H](C)/C=C/C=C/C=C/C=C/C=C/C=C/C=C/[C@H](O[C@@H]2O[C@H](C)[C@@H](O)[C@H](N)[C@@H]2O)C[C@@H]2O[C@](O)(C[C@@H](O)C[C@@H](O)[C@H](O)CC[C@@H](O)C[C@@H](O)CC(=O)O[C@H]1C)C[C@H](O)[C@H]2C(=O)O [amphotericin B] (first compound 12.5 µM) | 0.283 ± 0.009 | 0.232 ± 0.011
CC(C)C[C@H](NC(=O)N[C@H](C(=O)N[C@@H](CCC(N)=O)C(=O)N[C@@H](C)C=O)[C@@H]1CCNC(=N)N1)C(=O)O [Elastatinal] + C[C@@H]1[C@H](O)[C@@H](C)/C=C/C=C/C=C/C=C/C=C/C=C/C=C/[C@H](O[C@@H]2O[C@H](C)[C@@H](O)[C@H](N)[C@@H]2O)C[C@@H]2O[C@](O)(C[C@@H](O)C[C@@H](O)[C@H](O)CC[C@@H](O)C[C@@H](O)CC(=O)O[C@H]1C)C[C@H](O)[C@H]2C(=O)O [amphotericin B] (first compound 12.5 µM) | 0.273 ± 0.0073 | 0.21 ± 0.0065
NCC1CCC(C(=O)N[C@@H](Cc2ccccc2)C(=O)Nc2ccc(CC(=O)O)cc2)CC1 (some centres undefined) + CC[C@H](C)C[C@H](C)CCCCCCCCC(=O)N[C@H]1C[C@@H](O)[C@@H](NCCN)NC(=O)[C@@H]2[C@@H](O)CCN2C(=O)[C@H]([C@H](O)CCN)NC(=O)[C@H]([C@H](O)[C@@H](O)c2ccc(O)cc2)NC(=O)[C@@H]2C[C@@H](O)CN2C(=O)[C@H]([C@@H](C)O)NC1=O [caspofungin] (first compound 12.5 µM) | 0.26 ± 0.0081 | 0.191 ± 0.024
C[C@H](CS)C(=O)N1CCC[C@H]1C(=O)O [Captopril] + CC[C@H](C)C[C@H](C)CCCCCCCCC(=O)N[C@H]1C[C@@H](O)[C@@H](NCCN)NC(=O)[C@@H]2[C@@H](O)CCN2C(=O)[C@H]([C@H](O)CCN)NC(=O)[C@H]([C@H](O)[C@@H](O)c2ccc(O)cc2)NC(=O)[C@@H]2C[C@@H](O)CN2C(=O)[C@H]([C@@H](C)O)NC1=O [caspofungin] (first compound 12.5 µM) | 0.286 ± 0.011 | 0.198 ± 0.0082
CC(C)CN(C[C@@H](O)[C@H](Cc1ccccc1)NC(=O)O[C@H]1CCOC1)S(=O)(=O)c1ccc(N)cc1 [amprenavir] + OC(Cn1cncn1)(Cn1cncn1)c1ccc(F)cc1F [fluconazole] (first compound 12.5 µM) | 0.264 ± 0.0069 | 0.16 ± 0.011
CC1(C)C[C@@H]1C(=O)N/C(=C\CCCCSC[C@H](N)C(=O)O)C(=O)O [Cilastatin] + C[C@@H]1[C@H](O)[C@@H](C)/C=C/C=C/C=C/C=C/C=C/C=C/C=C/[C@H](O[C@@H]2O[C@H](C)[C@@H](O)[C@H](N)[C@@H]2O)C[C@@H]2O[C@](O)(C[C@@H](O)C[C@@H](O)[C@H](O)CC[C@@H](O)C[C@@H](O)CC(=O)O[C@H]1C)C[C@H](O)[C@H]2C(=O)O [amphotericin B] (first compound 12.5 µM) | 0.293 ± 0.012 | 0.211 ± 0.015
O=C[C@@H]1CCCN1C(=O)[C@@H]1CCCN1C(=O)OCc1ccccc1 [Z-Prolyl-prolinal] + CC[C@H](C)C[C@H](C)CCCCCCCCC(=O)N[C@H]1C[C@@H](O)[C@@H](NCCN)NC(=O)[C@@H]2[C@@H](O)CCN2C(=O)[C@H]([C@H](O)CCN)NC(=O)[C@H]([C@H](O)[C@@H](O)c2ccc(O)cc2)NC(=O)[C@@H]2C[C@@H](O)CN2C(=O)[C@H]([C@@H](C)O)NC1=O [caspofungin] (first compound 12.5 µM) | 0.261 ± 0.0097 | 0.153 ± 0.0098
O=C(O)CNC(=O)C(CS)Cc1ccccc1 (racemic) [DL-Thiorphan] + OC(Cn1cncn1)(Cn1cncn1)c1ccc(F)cc1F [fluconazole] (first compound 12.5 µM) | 0.262 ± 0.0084 | 0.107 ± 0.0069
CSCCC(C=O)NC(=O)C(CC(C)C)NC(=O)[C@H](CC(C)C)NC(C)=O (some centres undefined) [Calpain Inhibitor II (ALLM)] + CC[C@H](C)C[C@H](C)CCCCCCCCC(=O)N[C@H]1C[C@@H](O)[C@@H](NCCN)NC(=O)[C@@H]2[C@@H](O)CCN2C(=O)[C@H]([C@H](O)CCN)NC(=O)[C@H]([C@H](O)[C@@H](O)c2ccc(O)cc2)NC(=O)[C@@H]2C[C@@H](O)CN2C(=O)[C@H]([C@@H](C)O)NC1=O [caspofungin] (first compound 12.5 µM) | 0.249 ± 0.0042 | 0.178 ± 0.0059
N=C(N)Nc1ccc(C(=O)Oc2ccc3cc(C(=N)N)ccc3c2)cc1 [Nafamostat mesylate] + OC(Cn1cncn1)(Cn1cncn1)c1ccc(F)cc1F [fluconazole] (first compound 12.5 µM) | 0.262 ± 0.011 | 0.104 ± 0.0089
CC(C)C[C@H](NC(=O)[C@H]1O[C@@H]1C(=O)O)C(=O)NCCCCN=C(N)N + C[C@@H]1[C@H](O)[C@@H](C)/C=C/C=C/C=C/C=C/C=C/C=C/C=C/[C@H](O[C@@H]2O[C@H](C)[C@@H](O)[C@H](N)[C@@H]2O)C[C@@H]2O[C@](O)(C[C@@H](O)C[C@@H](O)[C@H](O)CC[C@@H](O)C[C@@H](O)CC(=O)O[C@H]1C)C[C@H](O)[C@H]2C(=O)O [amphotericin B] (first compound 12.5 µM) | 0.266 ± 0.0082 | 0.209 ± 0.0073
CCC[C@@]1(CCc2ccccc2)CC(O)=C([C@H](CC)c2cccc(NS(=O)(=O)c3ccc(C(F)(F)F)cn3)c2)C(=O)O1 [tipranavir] + C[C@@H]1[C@H](O)[C@@H](C)/C=C/C=C/C=C/C=C/C=C/C=C/C=C/[C@H](O[C@@H]2O[C@H](C)[C@@H](O)[C@H](N)[C@@H]2O)C[C@@H]2O[C@](O)(C[C@@H](O)C[C@@H](O)[C@H](O)CC[C@@H](O)C[C@@H](O)CC(=O)O[C@H]1C)C[C@H](O)[C@H]2C(=O)O [amphotericin B] (first compound 12.5 µM) | 0.264 ± 0.0073 | 0.185 ± 0.0069
CCCC[C@@H](C=O)NC(=O)[C@H](CC(C)C)NC(=O)OCc1ccccc1 [Calpeptin] + OC(Cn1cncn1)(Cn1cncn1)c1ccc(F)cc1F [fluconazole] (first compound 12.5 µM) | 0.26 ± 0.0076 | 0.162 ± 0.01
CCN1C(=O)C=CC1=O [N-Ethylmaleimide] + OC(Cn1cncn1)(Cn1cncn1)c1ccc(F)cc1F [fluconazole] (first compound 4 µM) | 0.278 ± 0.0073 | 0.113 ± 0.011
O=C(NCCCCN1CCOCC1)c1cc2ccccc2o1 + CC[C@H](C)C[C@H](C)CCCCCCCCC(=O)N[C@H]1C[C@@H](O)[C@@H](NCCN)NC(=O)[C@@H]2[C@@H](O)CCN2C(=O)[C@H]([C@H](O)CCN)NC(=O)[C@H]([C@H](O)[C@@H](O)c2ccc(O)cc2)NC(=O)[C@@H]2C[C@@H](O)CN2C(=O)[C@H]([C@@H](C)O)NC1=O [caspofungin] (first compound 12.5 µM) | 0.251 ± 0.014 | 0.202 ± 0.01
O=C(O[C@@H]1Cc2c(O)cc(O)cc2O[C@@H]1c1cc(O)c(O)c(O)c1)c1cc(O)c(O)c(O)c1 [Epigallocatechin gallate] + CC[C@H](C)C[C@H](C)CCCCCCCCC(=O)N[C@H]1C[C@@H](O)[C@@H](NCCN)NC(=O)[C@@H]2[C@@H](O)CCN2C(=O)[C@H]([C@H](O)CCN)NC(=O)[C@H]([C@H](O)[C@@H](O)c2ccc(O)cc2)NC(=O)[C@@H]2C[C@@H](O)CN2C(=O)[C@H]([C@@H](C)O)NC1=O [caspofungin] (first compound 12.5 µM) | 0.264 ± 0.016 | 0.211 ± 0.01
NC(=O)c1cccc(-c2cccc(OC(=O)NC3CCCCC3)c2)c1 + CC[C@H](C)C[C@H](C)CCCCCCCCC(=O)N[C@H]1C[C@@H](O)[C@@H](NCCN)NC(=O)[C@@H]2[C@@H](O)CCN2C(=O)[C@H]([C@H](O)CCN)NC(=O)[C@H]([C@H](O)[C@@H](O)c2ccc(O)cc2)NC(=O)[C@@H]2C[C@@H](O)CN2C(=O)[C@H]([C@@H](C)O)NC1=O [caspofungin] (first compound 12.5 µM) | 0.283 ± 0.011 | 0.171 ± 0.0069
Cc1cccc(C)c1OCC(=O)N[C@@H](Cc1ccccc1)[C@@H](O)C[C@H](Cc1ccccc1)NC(=O)[C@H](C(C)C)N1CCCNC1=O [lopinavir] + OC(Cn1cncn1)(Cn1cncn1)c1ccc(F)cc1F [fluconazole] (first compound 12.5 µM) | 0.246 ± 0.01 | 0.141 ± 0.021
CC(C)C[C@H](NP(=O)(O)O[C@@H]1O[C@@H](C)[C@H](O)[C@@H](O)[C@H]1O)C(=O)N[C@@H](Cc1c[nH]c2ccccc12)C(=O)O [Phosphoramidon] + C[C@@H]1[C@H](O)[C@@H](C)/C=C/C=C/C=C/C=C/C=C/C=C/C=C/[C@H](O[C@@H]2O[C@H](C)[C@@H](O)[C@H](N)[C@@H]2O)C[C@@H]2O[C@](O)(C[C@@H](O)C[C@@H](O)[C@H](O)CC[C@@H](O)C[C@@H](O)CC(=O)O[C@H]1C)C[C@H](O)[C@H]2C(=O)O [amphotericin B] (first compound 12.5 µM) | 0.28 ± 0.0089 | 0.211 ± 0.0094
CCCCCCCCCC(=O)N[C@@H](CCCN=C(N)N)C(=O)N[C@H](C(=O)N[C@@H](CCCCN)C(=O)N[C@@H](CCCN=C(N)N)C(=O)CCl)C(C)C + CC[C@H](C)C[C@H](C)CCCCCCCCC(=O)N[C@H]1C[C@@H](O)[C@@H](NCCN)NC(=O)[C@@H]2[C@@H](O)CCN2C(=O)[C@H]([C@H](O)CCN)NC(=O)[C@H]([C@H](O)[C@@H](O)c2ccc(O)cc2)NC(=O)[C@@H]2C[C@@H](O)CN2C(=O)[C@H]([C@@H](C)O)NC1=O [caspofungin] (first compound 4 µM) | 0.18 ± 0.013 | 0.141 ± 0.018
CCN1C(=O)C=CC1=O [N-Ethylmaleimide] + C[C@@H]1[C@H](O)[C@@H](C)/C=C/C=C/C=C/C=C/C=C/C=C/C=C/[C@H](O[C@@H]2O[C@H](C)[C@@H](O)[C@H](N)[C@@H]2O)C[C@@H]2O[C@](O)(C[C@@H](O)C[C@@H](O)[C@H](O)CC[C@@H](O)C[C@@H](O)CC(=O)O[C@H]1C)C[C@H](O)[C@H]2C(=O)O [amphotericin B] (first compound 4 µM) | 0.304 ± 0.0086 | 0.189 ± 0.0049
